According to PubChem BioAssay AID434958 (Southern Research Specialized Biocontainment Screening …, 2010):
In all, about 1,200 compounds went through this assay and about 400 (33%) were called active. The list is a sample of the results. Entries with a potency or affinity are not part of this list. Values without a mark were called inactive. How the calls were made is not given here.

assay: mammalian cell cytotoxicity, dose response, cytotoxicity control (AID 434958); conditions: cytotoxicity counter-screen; series mostly up to 40 µM; viability: at the top concentration;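 further: cells exposed to compound for 72 hours before readout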

SMILES | viability
Cc1cc(C)c(OCC(=O)Nc2nc3ccccc3[nH]2)c(C)c1 | 90.8%
O=C(COc1ccc2ccccc2c1)Nc1nc2ccccc2[nH]1 | 104%
Cc1ccc(SCc2c(C#N)c3ccccc3n2C)cc1 | 93.7%
Clc1ccc(Cn2cc(/C=N/n3cnnc3)c3ccccc32)cc1 | 88%
Nc1nc(Sc2ncccc2[N+](=O)[O-])n[nH]1 | 105%
Cc1nnnn1/C(=C\c1ccccc1)C(=O)OCC(=O)NC1CCCCC1 | 105%
CCOC(=O)CNC(=O)CSc1ncnc2c1cnn2Cc1ccccc1 | 101%
Cc1cc(C)n(-c2nc3ccccc3c(=O)n2OCC(=O)N(C)C)n1 | 102%
CC1CCN(C(=S)NC(=O)c2ccccc2)CC1 | 103%
CCc1cc2c(=O)nc3n(c2s1)Cc1ccccc1/C3=C(/O)c1ccc(F)cc1 | 85.5%
CCCSc1nnc(NC(=O)c2sc3nc(-c4cccs4)ccc3c2N)s1 | 89%
CCC(CC)c1nnc(NC(=O)c2cc(-c3ccccc3)nc3ccccc23)s1 | 85.5%
COc1cc(OC)c(OC)cc1/C=C1\CCC(C2CCCC2)C1=O (stereo not given) | 93.4%
O=C(NCc1ccc2c(c1)OCO2)C(=O)NC1CCCCC1 | 85.3%
CCCCn1nc2cc(C(=O)NCC34CC5CC(CC(C5)C3)C4)ccc2c1OCC | 83.6%
O=C(OCC(=O)c1c[nH]c2ccccc12)c1cccc([N+](=O)[O-])c1 | 91.4%
O=C(CSc1nnc(-c2ccncc2)o1)c1cccc([N+](=O)[O-])c1 | 99%
O=C(Cn1nnc2c(cnn2-c2ccccc2)c1=O)N1CCN(c2ccccc2F)CC1 | 97.6%
CCN(CCNC(=O)Nc1ccc(Cl)cc1)c1ccccc1 | 103%
CCOC(=O)c1nn(-c2ccc(Cl)cc2)cc1O | 98.1%
S=c1nccc(-c2ccc3c(c2)CCO3)[nH]1 | 94.1%
CC(=O)Nc1scc(C)c1-c1nc2ccccc2s1 | 88.1%
Cc1ccc(C(=O)Nc2nc3ccccc3s2)s1 | 84.5%
O=C1S/C(=C\C=C\c2ccco2)C(=O)N1c1ccccc1 | 100%

SMILES | viability
O=C1CS/C(=N/N=C2C3CC4CC(C3)CC2C4)N1 | 95%
NC(=S)N/N=C/c1ccc(/C=N/NC(N)=S)cc1 | 102%
CCOC(OCC)c1cn(Cc2ccc3c(c2)C(=O)c2ccccc2C3=O)nn1 | 92.2%
S=C(Nc1ccccc1)Nc1ccc(Cl)cn1 | 92.4%
c1ccc(CSc2nnc(-c3ccco3)o2)cc1 | 98.6%
O=C(Cn1c(=O)n(CCCC(=O)NC2CCCC2)c(=O)c2ccccc21)NCCC1=CCCCC1 | 110% [at 20 µM]
COc1cc(/C=C/c2ccc3cccc([N+](=O)[O-])c3n2)ccc1OCC(=O)O | 107%
CCOc1ccc(NC(=O)/C(C#N)=C/c2cn(CC(=O)O)c3ccccc23)cc1 | 102%
CC(C)(C)c1nc2scc(-c3cccs3)c2c(=O)o1 | 89.9%
O=C(CSc1nnc(-c2cnccn2)n1Cc1ccco1)Nc1ccc(Br)cc1 | 100%
CN(NC(=O)c1c(Cl)cccc1Cl)c1cccc(Cl)n1 | 95%
Cc1onc(-c2ccccc2Cl)c1C(=O)NCc1ccc2c(c1)cc(C)n2C | 98.7%
c1ccc(OCc2nnc(-c3ccccc3)o2)cc1 | 89%
CC1(C)CCN2CCC(C)(C)c3c(O)ccc1c32 | 95.8%
CCN(CC)C(=O)Cn1cc(C(=O)C(=O)N2CCN(c3ccccc3)CC2)c2ccccc21 | 96.2%
C#C[C@]1(O)CC[C@H]2[C@@H]3CCC4=C(CCC(=O)C4)[C@H]3CC[C@@]21C | 104%
Cc1ccc(SCc2c(-c3ccccc3)nn(C)c2Cl)cc1 | 93.7%
O=C(N/N=C/c1c(O)n(Cc2ccc(F)cc2)c(=S)[nH]c1=O)c1ccncc1 | 99.3%
COC(=O)Cn1nc(-c2ccccc2)c2ccccc21 | 102%
COC(=O)c1c(C(=O)OC)c(C)n(Cc2ccco2)c1C | 102%
CCOc1cc(CNCCN(C)C)c(Cl)cc1OCC(=O)NCCc1ccccc1 | 88.7%
CCc1ccc(NC(=O)c2c(Cl)nc(C)c(Cl)c2C)cc1 | 80.3%
Cc1cc(=O)[nH]c(N/N=C/c2c(O)n(-c3ccccc3)c(=O)c3ccccc23)n1 | 97.6%
CCN(CC)C(=O)C1CCCN(c2ccc([N+](=O)[O-])cc2/C=N/NC(=O)c2cccc(O)c2)C1 (stereo not given) | 84.6%

SMILES | viability
Cc1ccccc1/C=N\NC(=O)c1csnn1 | 96%
Cc1nn(-c2ccccc2)cc1/C=N/NC(N)=S | 106%
COc1ccc(/C=N\NC(=O)c2sc(N)nc2C)cc1OC | 87.3%
O=C(N/N=C/c1c(Cl)cccc1Cl)c1cccc(F)c1 | 88.5%
CCc1ccc(NC(=S)Nc2ccc3[nH]c(=O)[nH]c3c2)cc1 | 94.7%
COc1ccc([N+](=O)[O-])cc1NC(=O)c1ccc(Br)s1 | 96.1%
CCOC(=O)c1c(NC(=O)COC(=O)c2ncc(Cl)c(Cl)c2Cl)sc(C(=O)N(C)C)c1C | 101%
COc1cc(OC)c2ccc(=O)oc2c1C(CC(=O)N1CCN(c2ccccc2)CC1)c1ccc2c(c1)OCO2 (stereo not given) | 108%
CCC(C(=O)Nc1ccccc1N1CCCC1)c1ccccc1 (stereo not given) | 99.2%
CCOCC(=O)N1CCN(c2ccc(F)cc2)CC1 | 91.1%
O=C(c1cccc(Cl)c1)N1CCN(Cc2ccccc2F)CC1 | 102%
Cc1ccc(CNC(=O)c2ccccc2NC(=O)CSc2nnnn2C)cc1 | 102%
Cc1ccc(C)c(NC(=O)COC(=O)c2ccc(S(=O)(=O)N3CCCCC3)cc2)c1 | 93.8%
O=c1[nH]c(C2CCN(S(=O)(=O)c3ccc(S(=O)(=O)NC4CC4)cc3)CC2)nc2c1nnn2Cc1ccc(F)cc1 | 110%
COc1cccc(-c2nnn(CC(=O)Nc3cc(OC)c(NC(=O)c4ccco4)cc3OC)n2)c1 | 85.2%
COCCCn1c(=O)/c(=C\c2ccccc2OC(C)C)s/c1=C(/C#N)C(=O)Nc1ccc(C(=O)O)cc1 | 87%
O=C1c2ccccc2N2C(=O)c3ccccc3C2N1O (stereo not given) | 98.3%
CSc1ccccc1NC(=O)c1c(Br)cnn1C | 91.4%
C(=N\n1cnnc1)/c1ccc(-c2ccccc2)cc1 | 93.4%
CCc1ccc(N2C(=O)c3sc4nnc(-c5ccccc5)c(=O)n4c3C2=O)cc1 | 95%
Cn1c(/C=C/c2ccc(Cl)cc2)nc2ccccc2c1=O | 94.1%
CCOc1ccc2c(c1)c(C(C)=O)c(C)n2-c1ccccc1 | 86.3%
